In the library only some 21% were active in any assay of this set; here they are far more common.
Giardia FBPA inh-1: qHTS Assay for Inhibitors of Fructose-1,6-bisphosphate Aldolase from Giardia Lamblia; purified Giardia FBPA; Potency, µM (series often up to 59.6 µM), for inactives: at the top dose activity, negative = inhibition, actives largely listed as inhibitors; 290,000 compounds, 0.71% hits; also: potency is read from the fitted curve at half-maximal effect; % is scaled to controls: 0 for no effect and ±100 for the full control effect; nearly all actives have a fitted effect of over 55% in size
Target sequence (A8B2U2 whole entry, looked up): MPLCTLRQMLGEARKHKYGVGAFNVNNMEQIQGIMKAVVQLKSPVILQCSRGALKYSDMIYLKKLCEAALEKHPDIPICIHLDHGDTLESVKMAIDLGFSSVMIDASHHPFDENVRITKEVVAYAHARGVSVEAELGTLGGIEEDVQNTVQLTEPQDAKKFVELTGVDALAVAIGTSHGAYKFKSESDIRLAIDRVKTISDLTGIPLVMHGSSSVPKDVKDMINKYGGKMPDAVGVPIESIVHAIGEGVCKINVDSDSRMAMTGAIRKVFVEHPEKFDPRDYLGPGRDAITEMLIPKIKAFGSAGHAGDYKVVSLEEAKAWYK
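40 nM FBPA preincubated 10 min at RT with compound (up to 57.5 uM final), then substrate plus GAPDH/TPI/NAD/arsenate coupling and diaphorase/resazurin added. Fluorescence read after 20 min at RT, 525/598 nm.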
CHX counter: Cycloheximide Counterscreen for Small Molecule Inhibitors of Shiga Toxin. AID 2314, 2010. 300,000 compounds, 12% hits. max response, %. cell reporter, cycloheximide protein synthesis inhibition counterscreen; in the data active = max response mostly above about 13%, no sharp cut-off; inactive = mostly below about 14%; also: read at 38.3 µM for the half of the compounds with a filed dose; 0% is about no effect
Pf growth 48h: Primary qHTS for delayed death inhibitors of the malarial parasite plastid, 48 hour incubation | P. falciparum luciferase growth in erythrocytes, 48 h | Potency, µM (highest dose often 28.7 µM), for inactives: at the highest dose activity change, negative = inhibition, actives largely listed as inhibitors | 310,000 compounds, 5.9% hits; also: potency is read from the fitted curve at half-maximal effect; % is scaled to controls: 0 for no effect and ±100 for the full control effect
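In quantitative HTS format, infected erythrocytes bearing luciferase-reporter parasites were treated for a single generation at 37 C. Luminescence after adding detection reagent served as the growth measure.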
Pf growth 96h: Primary qHTS for delayed death inhibitors of the malarial parasite plastid, 96 hour incubation | P. falciparum luciferase reporter growth, 96 h | Potency, µM (top dose mostly 28.7 µM), for inactives: at the top dose activity change, negative = inhibition, most hits filed as inhibitors | 320,000 compounds, 6.9% hits | AID 504834, 2011; also: potency is read from the fitted curve at half-maximal effect; % is scaled to controls: 0 for no effect and ±100 for the full control effect
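Readout is luminescence from an integrated firefly luciferase in P. falciparum. Red cells, 2% hematocrit and 0.05% parasitemia final, were cultured with compound through two parasite generations (96 hours) at 37 C, 5% CO2.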
Shiga toxin inh: A qHTS for Small Molecule Inhibitors of Shiga Toxin. 290,000 compounds, 9.2% hits. Vero cells, Shiga toxin protein synthesis inhibition reporter. inhibition, % at 38.7 µM; in the data active = inhibition mostly above about 28%, no sharp cut-off; inactive = mostly below about 43%; also: 0% is about no effect
NS1 function inh: qHTS Assay for Inhibitors of Influenza NS1 Protein Function; Potency, µM (top dose mostly 46.1 µM), inactives show at the top dose activity, positive = more growth; 270,000 compounds, 0.4% hits; calls by dose curve; also: potency is read from the fitted curve at half-maximal effect; actives are rising curves; nearly all actives have a fitted effect of over 50% in size
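Growth recovery, yeast-based: influenza A NS1 expressed in S. cerevisiae causes slow growth, and suppressors are detected by OD600. The parent strain without NS1 is used as positive control.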
Giardia growth: qHTS Assay for Inhibitors of Fructose-1,6-bisphosphate Aldolase from Giardia Lamblia: Giardia lamblia growth inhibition | shares compounds with Giardia FBPA inh-1 | Giardia lamblia trophozoite growth inhibition | Potency, µM (series often up to 57.5 µM), without a hit: top-dose activity change, negative = inhibition, actives largely listed as inhibitors | 1,500 compounds, 5% hits | AID 2785, 2010;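 also: potency is read from the fitted curve at half-maximal effect; trophozoites exposed to compound for 48 h at 37 °C; % is scaled to controls: 0 for no effect and ±100 for the full control effect; nearly all actives have a fitted effect of over 70% in size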
Mammalian tox: qHTS Assay for Inhibitors of Fructose-1,6-bisphosphate Aldolase from Giardia Lamblia: Mammalian cellular toxicity. shares compounds with Giardia FBPA inh-1. mammalian cell viability counter-screen, qHTS. Potency, µM (doses to about 57.5 µM), for the others: at the top dose viability change, negative = toxicity, hits mostly inhibitors. 1,500 compounds, 4% hits;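 also: Chinese hamster ovary cells used as mammalian cytotoxicity surrogate; viability measured as cellular ATP by luminescence; potency is read from the fitted curve at half-maximal effect; compound exposure lasted 48 h before reading; % is scaled to controls: 0 for no effect and ±100 for the full control effect; nearly all actives have a fitted effect of over 60% in size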
Giardia FBPA inh-2: qHTS Assay for Inhibitors of Fructose-1,6-bisphosphate Aldolase from Giardia Lamblia: Primary screen confirmation | shares compounds with Giardia FBPA inh-1 | purified Giardia aldolase enzyme activity, qHTS | Potency, µM (doses to about 57.5 µM), for inactives: at the top dose activity change, negative = inhibition, actives largely listed as inhibitors | 1,500 compounds, 5% hits; also: potency is read from the fitted curve at half-maximal effect; % is scaled to controls: 0 for no effect and ±100 for the full control effect; nearly all actives have a fitted effect of over 45% in size
Rabbit FBPA inh: qHTS Assay for Inhibitors of Fructose-1,6-bisphosphate Aldolase from Giardia Lamblia: Rabbit FBPA Selectivity; shares compounds with Giardia FBPA inh-1; Rabbit muscle FBPA enzyme inhibition, selectivity counter-screen; Potency, µM (titrated, usually from 57.5 µM), inactives show at the highest dose activity, negative = inhibition, hits mostly inhibitors; 1,500 compounds, 4% hits; AID 2794, 2010; also: potency is read from the fitted curve at half-maximal effect; % is scaled to controls: 0 for no effect and ±100 for the full control effect; nearly all actives have a fitted effect of over 60% in size
Target sequence (P00883 whole entry, looked up): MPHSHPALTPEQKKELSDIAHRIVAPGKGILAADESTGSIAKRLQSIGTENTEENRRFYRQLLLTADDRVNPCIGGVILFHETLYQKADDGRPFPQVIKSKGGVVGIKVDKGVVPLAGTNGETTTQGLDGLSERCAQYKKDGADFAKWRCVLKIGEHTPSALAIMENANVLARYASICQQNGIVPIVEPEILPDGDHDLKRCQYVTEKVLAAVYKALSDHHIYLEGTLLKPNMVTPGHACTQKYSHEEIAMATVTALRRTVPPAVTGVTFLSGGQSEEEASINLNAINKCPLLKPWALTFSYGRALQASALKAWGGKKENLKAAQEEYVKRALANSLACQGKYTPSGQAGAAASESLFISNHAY
GAPDH coupling: qHTS Assay for Inhibitors of Fructose-1,6-bisphosphate Aldolase from Giardia Lamblia: Coupling assay counterscreen confirmation | shares compounds with Giardia FBPA inh-1 | GAPDH coupling enzyme counterscreen, biochemical, qHTS | Potency, µM (series often up to 57.5 µM), for the others: at the top dose activity change, negative = inhibition, most hits filed as inhibitors | 1,500 compounds, 6% hits | AID 2795, 2010; also: potency is read from the fitted curve at half-maximal effect; % is scaled to controls: 0 for no effect and ±100 for the full control effect; nearly all actives have a fitted effect of over 55% in size
Starred values were filed as active, the others as inactive; ? = inconclusive; nt = no result shown; [ ] = remark or other dose. Unless noted, calls follow the shape of the dose curve; as a rule, active = well fitted curve in the direction sought with a large enough effect; inconclusive = small, poorly fitted or top-dose-only effect, or another doubt; inactive = no such curve, though single readings can be large; an effect the other way counts as inactive or inconclusive.

SMILES | Giardia FBPA inh-1 | CHX counter | Pf growth 48h | Pf growth 96h | Shiga toxin inh | NS1 function inh | Giardia growth | Mammalian tox | Giardia FBPA inh-2 | Rabbit FBPA inh | GAPDH coupling
COCCNC(=S)NNC(=O)c1ccco1 | ? | 2 | nt | -34% | -6 | 3% | nt | nt | nt | nt | nt
O=C(Cc1ccccc1)N1CCN(Cc2ccc(F)cc2)CC1 | 28µM* | -4 | -8% | 0% | 4 | 3% | 2%[10.4 µM] | 5% | 6% | 18% | 9%
Cc1cc(C)c(NC(=S)N(CCc2ccncc2)C(C)C)c(C)c1 | 10µM* | 12 | 10µM* | -7% | -4 | nt | -6%[38.3 µM] | -13% | 3% | 2% | -4%
CCN1CCc2c(sc(NC(=O)Cc3ccccc3)c2C(=O)OC)C1 | 14µM* | -3 | ? | -16% | -1 | -1% | 5%[10.4 µM] | 4% | 9% | 12% | 16%
CCCCCCSc1cc(-c2nc3ccc(Cl)cn3c2NC2CCCCC2)ccc1OC | nt | nt | -21% | ? | nt | nt | nt | nt | nt | nt | nt
Fc1ccc(CN2CCN(C(c3ccccc3)c3ccccc3)CC2)cc1 | 25µM* | -3 | ? | ? | -9 | -23% | ? | 19% | -1% | 12% | -5%
CCc1nnc(NC(=O)c2ccc(COc3cccc(C)c3)o2)s1 | 17% | -6 | 11% | 13% | -5 | 8% | nt | nt | nt | nt | nt
COc1ccccc1CNC(=O)CN1C(=O)N(C)C2(CCCCC2)C1=O | nt | nt | 2% | -15% | nt | nt | nt | nt | nt | nt | nt
CN1CCN(Cc2cc(C(C)(C)C)c(O)c(C(C)(C)C)c2)CC1 | ? | -5 | nt | 95% | -10 | 4% | nt | nt | nt | nt | nt
COc1cc(Cl)ccc1NC(=S)N(CCN1CCOCC1)C1CCN(C(C)=O)CC1 | 18µM* | -2 | 4% | ? | -8 | nt | -7%[10.4 µM] | 4% | 6% | 1% | 5%
Cc1ccc(C(=O)Nc2ccccc2-c2ccccc2)cc1[N+](=O)[O-] | 2% | -4 | 7% | 23% | -17 | 0% | nt | nt | nt | nt | nt
Cc1ccc(C(=O)Nc2ccc(CC(=O)O)cc2)o1 | 2% | 8 | 12% | nt | -8 | 6% | nt | nt | nt | nt | nt
O=C(O)c1cc2nc(-c3cccs3)cc(C(F)(F)F)n2n1 | -26% | -2 | 36% | 0% | 9 | nt | nt | nt | nt | nt | nt
COc1ccc(/C=N/NC2=NS(=O)(=O)c3ccccc32)cc1OC(C)=O | 3.5µM* | 9 | ? | 8% | -12 | -1% | 12%[38.3 µM] | -4% | ? | 7% | 3%
CCOc1cc(C(=O)NC(=S)Nn2cnnc2)cc(OCC)c1OCC | 16µM* | 1 | 5% | 34% | 26 | nt | ? | 3% | 2% | 14% | -8%
CCN(Cc1nc2ccccc2c(=O)[nH]1)Cc1nc2ccsc2c(=O)[nH]1 | 0.79µM* | -2 | ? | 1.5µM* | -14 | 0% | 8%[38.3 µM] | -27% | -13% | -22% | ?
CN1CCN(C(=S)c2ccc(Br)cc2)CC1 | 16µM* | 0 | -3% | ? | 7 | 11% | -9%[10.4 µM] | 2% | -26% | ? | ?
Cc1nn(C)c(C)c1S(=O)(=O)N1CCCC(C(=O)NC2CCCCC2)C1 (stereo unspecified) | 6% | -3 | -4% | ? | 17 | -8% | nt | nt | nt | nt | nt
COc1cc(OC)c(NC2=CC(=O)C(=O)c3ccccc32)cc1Cl | ? | 10 | 0.33µM* | 53% | 4 | -3% | 22µM* | 21µM* | 12µM* | 13µM* | 15µM*
O=S(=O)(NNc1nccc(C(F)(F)F)n1)c1cccc(Cl)c1Cl | 16µM* | -3 | 0% | 93% | -6 | 1% | 23% | -2% | ? | ? | ?
CN1/C(=C\C(=O)CSc2cccc[n+]2[O-])C(C)(C)c2ccccc21 | 11µM* | 1 | -24% | 3.3µM* | -14 | nt | -21% | 24% | -3% | 7% | 2%
O=C(c1ccc2c(=O)n(C3CCCC3)c(=S)[nH]c2c1)N1CCCCCC1 | 18µM* | -2 | ? | ? | 3 | nt | 3%[10.4 µM] | -10% | 6% | 3% | 8%
CCN(CC)C(=O)c1c(C)[nH]c(=S)c(C#N)c1-c1ccco1 | 10µM* | -1 | -15% | -30% | -21 | nt | 1% | 1% | 5% | -3% | 8%
O=C(NC1Cc2ccccc2C1)c1cc(COc2ccc(F)cc2Cl)on1 | 8% | -4 | 48% | ? | -6 | -3% | nt | nt | nt | nt | nt
CCOC(=O)c1sc2nc(CSc3ccccc3)nc(N3CCCN(C)CC3)c2c1C | 20µM* | -4 | ? | ? | -8 | 0% | -18% | -17% | 4% | -1% | 6%
SMILES | Giardia FBPA inh-1 | CHX counter | Pf growth 48h | Pf growth 96h | Shiga toxin inh | NS1 function inh | Giardia growth | Mammalian tox | Giardia FBPA inh-2 | Rabbit FBPA inh | GAPDH coupling
CC(C)OC(=O)CC1C(=O)NCCN1C(=S)NC(=O)c1ccccc1 (stereo unspecified) | 11µM* | 19 | 33% | ? | 24 | 15% | -13% | 11% | 7% | 5% | 8%
COc1cc(CN2CCN(S(=O)(=O)c3ccccc3)CC2)cc(OC)c1OC | 25µM* | -1 | -6% | 0% | -8 | 14% | 24% | -9% | -3% | 0% | 9%
COc1ccc(-c2noc(N3CCC(C(=O)Nc4ccc(F)cc4)CC3)n2)cc1 | 11% | -2 | -18% | -5% | 4 | 7% | nt | nt | nt | nt | nt
O=C(Cc1coc2ccc3ccccc3c12)NCc1ccccc1 | -1% | 6 | nt | ? | 14 | -8% | nt | nt | nt | nt | nt
COc1ccc(N2CC(C(=O)Nc3nc4ccc(F)cc4s3)CC2=O)c(OC)c1 (stereo unspecified) | -2% | 14 | 9% | -4% | -1 | -2% | nt | nt | nt | nt | nt
CS(=O)(=O)c1nc(S(=O)(=O)c2ccc(Cl)cc2)c(N2CCC(O)CC2)s1 | nt | -2 | -9% | 13% | 10 | -5% | nt | nt | nt | nt | nt

Screens as filed in PubChem.
